eIF4H inh: inhibitors of RNA binding by human eIF4H; Q15056; 290,000 tested, 0.94% active; eIF4H fluorescence polarization binding assay; inhibition, % at 35 µM; AID 2012;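 further: calls also rest on retests at 20 µM and on dose response follow-up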
Efflux pump mplx: antifungal efflux pump inhibition, Nile Red retention; S. cerevisiae Candida pump triplex; inhibition, % at 10 µM; 330,000 tested, 0.44% active; AID 485275;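 active means plate passing quality check with inhibition over a set limit, or well fluorescence over plate mean plus 4 SD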;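 further: Nile Red retained in pooled yeast measured as flow cytometry median fluorescence; higher means more Nile Red kept so more efflux inhibition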
MLLE-PAM2 inh: blocks PAM2 peptide binding to the PABP1 MLLE domain. GST-MLLE / FITC-PAM2 fluorescence polarization. inhibition, % at 20 µM. P11940. 360,000 tested, 0.36% active; in the data active means inhibition above about 35%, passing the limit was not always enough
Target sequence (P11940 whole entry, looked up, the tested form may be a part): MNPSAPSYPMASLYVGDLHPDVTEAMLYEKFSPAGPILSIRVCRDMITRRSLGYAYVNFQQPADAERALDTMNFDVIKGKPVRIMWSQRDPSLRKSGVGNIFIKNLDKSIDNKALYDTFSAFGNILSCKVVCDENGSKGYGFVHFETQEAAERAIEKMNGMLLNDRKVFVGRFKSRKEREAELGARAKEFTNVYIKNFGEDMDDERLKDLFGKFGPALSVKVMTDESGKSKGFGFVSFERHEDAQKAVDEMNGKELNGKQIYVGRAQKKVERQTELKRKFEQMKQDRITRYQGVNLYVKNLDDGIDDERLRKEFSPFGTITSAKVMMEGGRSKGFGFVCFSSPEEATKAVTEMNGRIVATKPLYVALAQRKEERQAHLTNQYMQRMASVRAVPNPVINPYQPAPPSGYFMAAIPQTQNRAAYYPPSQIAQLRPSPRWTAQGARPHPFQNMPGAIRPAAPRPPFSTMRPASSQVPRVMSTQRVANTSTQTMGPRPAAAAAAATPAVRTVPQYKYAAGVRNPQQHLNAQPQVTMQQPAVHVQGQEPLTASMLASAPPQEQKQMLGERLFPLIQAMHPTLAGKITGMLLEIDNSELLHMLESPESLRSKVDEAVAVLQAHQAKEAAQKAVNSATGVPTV
SUMO HTRF inh: SUMOylation inhibition. P63279. inhibition, % at 35 µM. AID 2006. HTRF SUMOylation assay, SAE1/SAE2 + UBC9, in vitro. 290,000 tested, 0.36% active; in the data active means inhibition above about 50%, passing the limit was not always enough; inconclusive means no clear call, values can overlap the other calls
PABP polyA inh: PABP-poly(A) binding inhibition | PABP-poly(A) RNA binding, fluorescence polarization | inhibition, % at 35 µM | 290,000 tested, 1% active | P11940;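 further: calls also rest on retests at 20 µM and on dose response follow-up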
ALR inh: blocks human ALR sulfhydryl oxidase activity; P55789; 290,000 tested, 3.8% active; purified ALR, DTT oxidation, H2O2 HRP-luminol luminescence; inhibition, % (test concentration not listed);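 active means mean replicate inhibition above about 79%, with every replicate also reaching it, limit read from the data; inconclusive means only one of the two criteria met; inactive means mean below limit and not every replicate reaching it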
A number is an active result; n = inactive; u = inconclusive; x = not tested or not shown. A selection: hits, their analogues and other compounds. The true share with any hit is near 4.7%. Unless noted, how the calls were made is not given here.

SMILES	eIF4H inh	Efflux pump mplx	MLLE-PAM2 inh	SUMO HTRF inh	PABP polyA inh	ALR inh
Cc1cc(NS(=O)(=O)c2ccccc2)c(C)c(Cl)c1O	n	n	n	n	n	99.9
Cc1ccc(S(=O)(=O)Nc2cc(C)c(O)cc2C)cc1	u	n	n	n	u	98.2
O=C(Nc1ccn(CCCN2CCN(c3ccccn3)CC2)c(=O)n1)OCc1ccccc1	x	x	n	x	x	x
Cc1[nH]c2ccccc2c1SCC(=O)N1CCN(c2ccccc2)CC1	n	n	n	n	n	91
CN1Cc2cc(C(=O)c3ccccc3O)cnc2NC1=O	n	n	n	n	n	87
O=C1C(Cl)=C(NCCc2ccccc2)C(=O)c2ccccc21	x	x	40	x	x	x
CC(=O)Nc1ccc(S(=O)(=O)N(C)c2ccc(O)cc2)cc1	n	n	n	n	n	98
O=C(CSc1nnc(-c2ccc(Cl)cc2)o1)N1CCOCC1	n	n	n	n	n	x
Cc1ccc(-c2csc3nc[nH]c(=S)c23)cc1	n	n	n	n	n	96.6
Cc1ccc(-n2c(-c3nn(C)cc3Cl)n[nH]c2=S)cc1	n	n	n	n	n	n
O=[N+]([O-])c1ccc(C=Nc2ccccc2)cc1	x	x	n	x	x	x
O=C(NCc1cccnc1)c1cc(C2CCCCN2C(=O)OCc2ccccc2)on1 (stereo not given)	x	x	n	x	x	x
COc1cc(-c2nc(=S)[nH][nH]2)cc(OC)c1OC	n	n	n	n	n	99
O=C(NNC(=S)Nc1ccc(F)cc1)c1cccc([N+](=O)[O-])c1	n	n	n	n	n	x
COc1ccc(S(=O)(=O)N2CCOC2CNC(=O)C(=O)NCc2ccccn2)cc1OC (stereo not given)	x	x	n	x	x	x
CC(C(=O)Nc1ccccc1Oc1ccccc1)c1ccccc1 (stereo not given)	n	n	n	n	n	n
CCN(c1ccc(NS(=O)(=O)c2cc(Cl)ccc2Cl)cc1)C(C)C	n	n	n	n	n	u
O=C(c1ccccc1)N1CCC(=O)N1c1ccccc1	n	n	n	n	n	n
Cc1cc2ccccc2n2c(SCC(=O)Nc3ccc(S(=O)(=O)N4CCCCC4)cc3)nnc12	n	n	n	n	n	n
CN(C)c1ccc(C(=O)N2CCCC(N3CCN(Cc4ccc5c(c4)OCO5)CC3)C2)cc1 (stereo not given)	n	n	n	n	n	97.5
CCCCN1C(=O)C(=Nc2cccc3cnccc23)c2ccccc21	n	n	n	99	n	n
O=C(N/N=C\c1cn[nH]c1-c1ccc(Cl)cc1)c1cccs1	n	n	n	52	n	x
CC#CC(=O)N1CCCC(Cc2cccc(OC)c2)(C(=O)OCC)C1 (stereo not given)	n	n	n	n	n	x
CC1(C)Oc2ccc3ccc(=O)oc3c2C[C@H]1O	n	n	n	n	n	n
Cc1csc(NC(=O)c2nn(C)c(C)c2[N+](=O)[O-])n1	n	n	n	n	n	n
SMILES	eIF4H inh	Efflux pump mplx	MLLE-PAM2 inh	SUMO HTRF inh	PABP polyA inh	ALR inh
COc1cc(/C=C/C(=O)OCC(=O)N2CCC(C)CC2)ccc1O	x	n	n	x	x	99
COC(=O)c1ccc(C(=O)Nc2nnc(-c3cccnc3)o2)cc1	n	n	x	n	n	n
Cc1cc(C)n2nc(SCCOc3ccccc3)nc2n1	n	n	n	n	n	n
O=C(NNC(=O)C1CCCN(S(=O)(=O)c2cccc(F)c2)C1)C1CC1 (stereo not given)	n	n	n	n	n	n
CCSc1nnc(NC(=O)c2cccc(S(=O)(=O)N(C)c3ccc(C)cc3)c2)s1	n	n	n	n	n	98
O=C(CCl)Nc1nc(-c2ccco2)c(-c2ccco2)s1	n	n	n	81.5	n	n
CCN(CC)S(=O)(=O)c1ccc(C)c(NC(=O)CNc2cccc(S(=O)(=O)N3CCOCC3)c2)c1	x	n	n	x	x	n
O=C(Nc1ccc(N2CCCCC2)cc1)c1ccc([N+](=O)[O-])o1	74	n	n	n	18	n
CCOC(=O)c1c(C)[nH]c(C2=NNC(=NC3CC3)SC2)c1C	n	n	n	n	n	98
CCN(C(=O)COC(=O)c1ccc2ccccc2n1)c1c(N)n(Cc2ccccc2)c(=O)[nH]c1=O	x	x	n	x	x	x
CCN(C(=O)CN1CCN(c2cccc(Cl)c2)CC1)c1c(N)n(Cc2ccccc2)c(=O)[nH]c1=O	n	n	n	n	n	92.0
Cc1c(C(=O)O)cccc1N1C(=O)Nc2ccccc2N1O	n	n	n	n	n	n
CC(C)N1CCC(N2CCN(C3CCCCC3)CC2CCO)CC1 (stereo not given)	n	n	n	n	n	n
O=C(CC1OC(=O)c2ccccc21)Nc1cc(Cl)ccc1N1CCCC1 (stereo not given)	x	n	n	x	x	96.7
Fc1cccc(CN2CCN(c3nc4nonc4nc3NC3CC3)CC2)c1	90	n	n	n	77	n
C=CCn1c(=O)c2ccccc2n2c(SC(C)C(=O)Nc3nc(-c4ccccc4)cs3)nnc12 (stereo not given)	n	n	n	n	n	n
Cc1sc2nc(CN3CCC(C)CC3)nc(Cl)c2c1C	n	n	x	n	n	97.3
O=S(=O)(NC(=S)NC1CCCCC1)c1ccc(Cl)cc1	n	n	n	n	n	x
C[C@H](CO)N1C[C@H](C)[C@@H](CN(C)Cc2ccncc2)Oc2ccc(NC(=O)Cn3cnnn3)cc2C1=O	x	n	n	x	x	n
CCOc1cc(/C=N/NC(=O)CCCC(=O)NC2CCCCC2)ccc1O	n	n	n	n	n	99
CCN(CC)CCOC(=O)c1ccc(N/C=C(/C#N)c2nc(-c3ccc(OC)cc3)cs2)cc1	n	n	n	n	n	n
CCOC(=O)C1(CCCc2ccccc2)CCN(C(=O)C(C)n2cncn2)CC1 (stereo not given)	n	n	n	n	n	n
O=C(Nc1ccc(SC(F)F)cc1)C1=COCCO1	n	n	n	n	n	99.3
CC1CCN(c2ccccc2NC(=S)NC(=O)c2ccco2)CC1	x	n	46.5	x	x	n
COc1ccc(O)c(C(=O)c2cnc3c(c2)CN(C)C(=O)N3)c1	n	n	n	n	n	n
SMILES	eIF4H inh	Efflux pump mplx	MLLE-PAM2 inh	SUMO HTRF inh	PABP polyA inh	ALR inh
COc1cc(/C=N/NC(=O)c2ccncc2)ccc1O	n	n	n	n	n	98.7
Cc1c([N+](=O)[O-])cnc(Sc2ccccc2)c1[N+](=O)[O-]	x	n	n	x	x	99
c1ccc(N2CCOCCOCCOCCOCC2)cc1	n	n	n	n	n	99.2
CCOC(=O)CSc1nc2cc(C(=O)N3CCC(C(N)=O)CC3)ccc2c(=O)n1C1CCCCC1	n	n	n	n	n	96.8
Cc1ccc2[nH]c(C(=O)O)c(-c3ccccc3)c2c1	n	n	n	n	n	98.3
CCSc1nc(O)cc(=O)n1-c1ccc(OC)cc1	n	n	n	n	n	n

Screening data from PubChem.
